The list is not random: actives were taken first. Their share in the collection is about 4.1%.
tim10-1 inh: growth inhibitors of tim10-1 mutant yeast, primary screen, luminescence, uHTS | S. cerevisiae tim10-1 ts strain growth, BacTiter-Glo, 24 h | inhibition, % at 20 µM | actives 2.2% (n = 330,000);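 active = inhibition of at least 40%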;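 also: mutant grown at 25 °C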
TIM10 inh: growth inhibitors of isogenic TIM10 control yeast, primary screen, counter-screen for tim10-1 yeast inhibitor project, luminescence, uHTS. S. cerevisiae TIM10 strain growth, BacTiter-Glo luminescence, 24 h. inhibition, % at 10 µM. actives 1.4% (n = 330,000). AID 463195, 2010;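 active = inhibition of 40% or more at the single tested concentration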;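 also: wild-type TIM10 isogenic control strain grown at permissive 25 °C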
NALP1 inh: NALP1 inflammasome inhibitors in reconstituted yeast, colorimetric, S. cerevisiae, triplicate retest | S. cerevisiae NALP1/ASC/caspase-1 growth, X-gal OD620, 72 h | inhibition, % at 10 µM | actives 0.61% (n = 280,000); in the data active = inhibition mostly above about 24%, no sharp cut-off; inactive = mostly below about 32%
PfHsp90 set2: growth inhibition of PfHsp90-expressing yeast, primary screen, antimalarial PfHsp90 inhibitor project, S. cerevisiae, BacTiter-Glo luminescence, single point, set 2. BacTiter-Glo ATP, 48 h; yeast lacking PDR1 and PDR3 efflux regulators. inhibition, % at 9.4 µM. actives 0.32% (n = 310,000). AID 504621, 2011;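 active = every replicate shows inhibition above about 80%, whatever the replicate mean, limit read from the data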
NALP3 yeast inh: NALP3 inflammasome inhibitors in reconstituted yeast, primary screen, luminescence, uHTS; Yeast reconstituted NLRP3/ASC/caspase-1, beta-gal luminescence, 24 h; actives 0.39% (n = 330,000); inhibition, % at 10 µM;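 active = inhibition of 50% or more; inactive = inhibition below 50%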
tim23-1 inh: growth inhibitors of tim23-1 mutant yeast, primary screen, luminescence, uHTS; S. cerevisiae tim23-1 growth, BacTiter-Glo luminescence, 24 h; inhibition, % at 20 µM; actives 1.3% (n = 330,000); AID 463212, 2010;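 active = growth inhibition of the mutant yeast at or above 50%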;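 also: temperature-sensitive mutant grown at 25 °C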
tim23-1 conf: tim23-1 mutant yeast growth inhibitors, confirmation, luminescence, single concentration; actives 83% (n = 4,400); inhibition, % at 20 µM; shares compounds with tim23-1 inh; S. cerevisiae tim23-1 growth, BacTiter-Glo luminescence, 24 h;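 active = inhibition above about 39% in either of two replicate wells at 20 µM, limit read from the data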;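 also: temperature-sensitive tim23-1 mutant grown at 25 °C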
Of the large screens only hits and unclear results are named; the others gave an inactive call (follow-up assays come after a bar, where shown).

Cc1ccc2c(c1)COc1c3ccc(C(=O)NC(C)C)cc3nn1-2	tim23-1 inh 51 | tim23-1 conf 48
O=C(c1ccc(F)cc1)C1CCN(C(=S)Nc2ccccc2Cl)CC1	none
O/N=C/c1cccc[n+]1CCCCCC[n+]1ccccc1/C=N/O	none
CCOC(=O)C1CCCN(C(=S)Nc2ccc(Nc3ccccc3)cc2)C1 (stereo not given)	tim23-1 inh 52 | tim23-1 conf 41
O=C(c1ccccc1Br)N1CCc2c([nH]c3ccccc23)C1	tim23-1 inh 61 | tim23-1 conf inactive
CCc1cc2c(=O)n(CCCOC)c(SCC(=O)Nc3oc(C)c4c(C)n[nH]c(=O)c34)nc2s1	none (no result: NALP1 inh)
CCCc1nnc(NC(=O)CS(=O)(=O)c2ccccc2)s1	none
Cn1cccc1/C=C1\CCc2ccccc2C1=O	none
N#C/C(=C\c1ccc(Sc2nc3ccccc3[nH]2)o1)c1ccccc1	tim23-1 inh 51 | tim23-1 conf 41
Fc1cccc(CNc2ncnc3cc(Cl)ccc23)c1F	tim23-1 inh 60 | tim23-1 conf inactive
O=C(CN1C(=O)S/C(=C/c2ccncc2)C1=O)Nc1ccccc1	tim23-1 inh 53 | tim23-1 conf 51
O=Cc1cc2ccccc2nc1SCc1ccc(Cl)c(Cl)c1	tim23-1 inh 60 | tim23-1 conf 44
CCCCCOC(=O)C1=C(C)NC(=O)NC1c1ccc(OC)cc1 (stereo not given)	none
COC(=O)c1cc(S(=O)(=O)NCCCN2CCCC2=O)cn1C	none
CCC(C(=O)NC1CCCCCC1)n1nc(C)c2c(C)n(-c3ccccc3)nc2c1=O (stereo not given)	none
O=C(NOC(=O)c1ccccc1)c1ccccc1	tim23-1 inh 64 | tim23-1 conf inactive
CCc1ccccc1NC(=O)CNC(=O)CNC(=O)c1cccs1	none (no result: NALP1 inh)
COc1nn(-c2ccccc2)c(=O)c(Cl)c1Cl	tim23-1 inh 51 | tim23-1 conf inactive
CCOc1cc(CNCCSc2nnnn2C)cc(Br)c1OCc1ccccc1	none
O=C1C(=O)N(CCCN2CCOCC2)C(c2ccc(F)cc2)/C1=C(\O)c1ccc2c(c1)OCCO2 (stereo not given)	none
Nc1ccc2nc(SCc3cccc(F)c3)sc2c1	tim23-1 inh 57 | tim23-1 conf 46
O=C(Nc1ncc(Cc2cccc(Cl)c2)s1)C1CCCO1 (stereo not given)	tim23-1 inh 50 | tim23-1 conf 43
COC(=O)c1ccsc1NC(=O)CSc1nnnn1Cc1ccccc1	tim23-1 inh 51 | tim23-1 conf inactive
O=C1c2ccccc2CC1Sc1nnc(-c2ccncc2)o1 (stereo not given)	none (no result: PfHsp90 set2)
Fc1cccc(Nc2c3c(nc4ccccc24)CCC3)c1	none
COc1ccc(O)c(C(=O)c2cnn(C(=O)c3cccc(N(C)C)c3)c2)c1	tim23-1 inh 58 (no result: NALP1 inh) | tim23-1 conf 57
COc1c(Cl)cnn(-c2ccccc2)c1=O	none (no result: NALP1 inh)
CNc1nc(N)c(C(=O)C23CC4CC(CC(C4)C2)C3)s1	tim23-1 inh 51 | tim23-1 conf 50
CN(C)/C=C1/C=C(c2ccccc2)OC1=O	tim23-1 inh 56 | tim23-1 conf 41
CC(C)(C)OC(=O)N1CCC(C(=O)Nc2cccc(C(=O)NC3CC3)c2)CC1	none (no result: tim10-1 inh, TIM10 inh, NALP1 inh, NALP3 yeast inh, tim23-1 inh)
Cc1cc(C)c(CN2CCN(C(=O)Cn3cnc4c(NCc5ccccc5)ncnc43)CC2)c(C)c1	tim23-1 inh 92 (no result: NALP1 inh, NALP3 yeast inh) | tim23-1 conf inactive
Cc1cc(SCc2ccc(Br)cc2)nc(=O)[nH]1	none
COc1ccc(N2CCN(c3nc4cc(C)ccc4cc3C=O)CC2)cc1	tim23-1 inh 52 | tim23-1 conf 45
O=S(=O)(NC1CCCCC1N1CCC(O)CC1)c1ccccc1 (stereo not given)	none
CN(C)S(=O)(=O)c1cccc(NC(=S)N/N=C/c2cc(Br)ccc2O)c1	tim23-1 inh 58 | tim23-1 conf 48
Cc1cc(NC(=O)CCC(=O)N(c2ccccc2)C(C(=O)NC2CCCC2)c2ccccc2C)no1 (stereo not given)	none
O=C(NC12CC3CC(CC(C3)C1)C2)c1ccc(-c2ccc(Cl)cc2)o1	none
O=c1[nH]cnc2c1c(-c1ccccc1)cn2-c1ccccc1	none
Cc1ccc(S(=O)(=O)/C(C#N)=C/c2c(Oc3ccc(Cl)cc3)nc3c(C)cccn3c2=O)cc1	tim23-1 inh 50 (no result: PfHsp90 set2) | tim23-1 conf inactive
COc1ccccc1/C=C1\C(=O)Nc2ccccc21	tim23-1 inh 62 | tim23-1 conf 46
S=c1[nH]nc(COc2ccc(Cl)cc2)n1Cc1ccccc1	none
COc1ccc(-n2c(=S)[nH]c3ccccc3c2=S)cc1	none
CC(=O)c1ccc(N2CCN(C(=S)Nc3cccc(Cl)c3)CC2)cc1	tim23-1 inh 96 | tim23-1 conf inactive
Cc1ccc(N/C=C/C(=O)c2cccs2)cc1	tim23-1 inh 56 | tim23-1 conf 57
O=C(O)c1ccc(C(=O)c2ccc3c(c2)C(=O)N(CC2CCCO2)C3=O)cc1 (stereo not given)	none
O=C(CN1C(=O)c2ccccc2S1(=O)=O)c1ccc(Cl)cc1Cl	tim23-1 inh 51 (no result: PfHsp90 set2) | tim23-1 conf inactive
O=C(Nc1sc2c(c1C(=O)O)CCC2)C(=O)N1CCOCC1	none
N#Cc1nc(-c2cccs2)oc1NCc1ccccc1Cl	tim23-1 inh 56 | tim23-1 conf 54
CN(C)c1cccc(C(=O)n2cc(C(=O)c3cc(F)ccc3O)cn2)c1	tim23-1 inh 57 | tim23-1 conf 68
COc1cc2[nH]c(C(=O)N3CCN(c4ccccc4F)CC3)cc2c(OC)c1OC	tim23-1 inh 51 | tim23-1 conf inactive
Cc1c(C)c(C)c(S(=O)(=O)Nc2ccc3[nH]c(=O)[nH]c3c2)c(C)c1C	none
Oc1ccc(Br)cc1C=Nc1cccn2cc(-c3ccccc3)nc12	tim23-1 inh 54 | tim23-1 conf 54
COC(=O)C1=C(C)N(Cc2ccccc2)C(=S)N[C@H]1c1cccc(F)c1	tim23-1 inh 52 | tim23-1 conf inactive

Screening results from PubChem.
